Source: PubChem BioAssay
In the library only some 28% were active in any assay of this set; here they are far more common.
CYP2C19 act: cytochrome P450 2C19 (human) activation | P33261 | recombinant CYP2C19, luciferin-H EGE luminescence; hits give high values; 0 = fully inhibited enzyme, 1 = untreated enzyme | activation factor at 5 µM | 96,000 tested, under 10 active;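 active = activation factor of at least 2 at 5 µM in the primary screen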;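 also: 0 = wells with 2.5 mM tranylcypromine and 1 = vehicle-only wells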
CYP2C9 inhib: blocks human cytochrome P450 2C9. AID 777. CYP2C9 Supersomes, luciferin-H conversion, luminescence. inhibition, % at 5 µM. hit rate 20% among 96,000;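 active = blocking of liver enzyme CYP2C9 beyond about 50% at 5 µM, limit read from the data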
Target sequence (P11712 whole entry, looked up): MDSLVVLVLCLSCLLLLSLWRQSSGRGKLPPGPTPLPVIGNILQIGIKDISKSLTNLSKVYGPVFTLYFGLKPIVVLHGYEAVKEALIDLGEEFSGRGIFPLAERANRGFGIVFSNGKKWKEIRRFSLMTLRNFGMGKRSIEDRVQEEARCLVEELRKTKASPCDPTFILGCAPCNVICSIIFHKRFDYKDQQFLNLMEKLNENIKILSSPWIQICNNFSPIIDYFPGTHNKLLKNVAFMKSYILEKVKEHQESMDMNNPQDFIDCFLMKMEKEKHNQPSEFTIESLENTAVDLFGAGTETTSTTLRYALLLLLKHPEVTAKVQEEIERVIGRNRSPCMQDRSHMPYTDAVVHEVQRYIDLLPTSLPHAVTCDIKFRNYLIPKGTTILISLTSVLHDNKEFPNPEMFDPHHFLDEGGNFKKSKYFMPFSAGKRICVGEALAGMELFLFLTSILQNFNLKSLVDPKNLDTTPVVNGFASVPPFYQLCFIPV
CYP2C9 activ: increases human cytochrome P450 2C9 activity; P11712; recombinant CYP2C9, luciferin-H conversion, luminescence; hits give high values; factor 1 = untreated enzyme, 0 = blocked; activation factor at 5 µM; hit rate 1.4% among 96,000; AID 1024;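 active = activation factor of 2 or more for CYP2C9 at a 5 µM dose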;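 also: 0 = sulfaphenazole-blocked wells and 1 = vehicle-only wells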
CD11b adhes enh: enhancers of human CD11b/CD18 binding to fibrinogen | hit rate 0.07% among 93,000 | AID 1499 | K562 CD11b/CD18 adhesion to fibrinogen, ATPlite luminescence | activation, % at 10 µM;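 active = 10 µM primary screen giving 50% or more activity, confirmed by 40% or more on retest at that dose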
CYP2C19 inhib: blocks human cytochrome P450 2C19 | AID 778 | P33261 | CYP2C19 Supersomes, luciferin-H EGE luminescence, 30 min | inhibition, % at 5 µM | hit rate 21% among 96,000;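 active = CYP2C19 inhibition above a set limit at 5 µM in the primary screen, cut at about 50% in these data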;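 also: plate controls were negative control wells for no effect and 2.5 mM tranylcypromine positive control for full effect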
CD11b adhes inh: inhibitors of human CD11b/CD18 binding to fibrinogen; P05107+P11215; K562 CD11b/CD18 adhesion to fibrinogen, ATPlite luminescence; Mn2+ added to activate the integrin; inhibition, % at 10 µM; hit rate 0.54% among 93,000;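 active = primary inhibition of 50% or more at 10 µM, then 40% or more on retest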
An asterisk follows results filed as active.

`O=C1CN(c2nnnn2-c2ccccc2)CCN1` gave CYP2C19 act 1.2, CYP2C9 inhib -8, CYP2C9 activ 1.1, CD11b adhes enh 0, CYP2C19 inhib -17 and CD11b adhes inh -10.
For CC(C)Cn1[nH]c2c3c(ccc2c1=O)C(=O)c1ccccc1C3=O the results were CYP2C19 act 0.4, CYP2C9 inhib 80*, CYP2C9 activ 0.2 and CYP2C19 inhib 61*.
Screening CCOc1ccc(S(=O)(=O)NCCCN2CCOCC2)cc1 returned CYP2C19 act 1, CYP2C9 inhib -24, CYP2C9 activ 1.2, CD11b adhes enh -2, CYP2C19 inhib 1 and CD11b adhes inh 6.
`O=C(COc1ccc(Cl)cc1Cl)Nc1ccccn1` gave CYP2C19 act 0.3, CYP2C9 inhib 78*, CYP2C9 activ 0.2, CD11b adhes enh -10, CYP2C19 inhib 70* and CD11b adhes inh 99*.
O=P(c1ccccc1)(c1ccccc1)C(O)c1ccncc1 (stereo not drawn) was read as CYP2C19 act 0.7, CYP2C9 inhib 13, CYP2C9 activ 0.9, CD11b adhes enh -2, CYP2C19 inhib 27 and CD11b adhes inh -17.
`O=C(Nn1cnc2ccccc2c1=O)C1CCCCC1` gave CYP2C19 act 0.9, CYP2C9 inhib 16, CYP2C9 activ 0.8, CD11b adhes enh -5, CYP2C19 inhib 7 and CD11b adhes inh -11.
Screening CCOC(=O)N1CCN(C(=O)CSc2ccccc2)CC1 returned CYP2C19 act 0.6, CYP2C9 inhib 11, CYP2C9 activ 0.9, CD11b adhes enh -3, CYP2C19 inhib 44 and CD11b adhes inh -10.
CCN=C1SC(C(N)=O)CC(=O)N1CC (stereo not drawn) was read as CYP2C19 act 1.1, CYP2C9 inhib -3, CYP2C9 activ 1, CD11b adhes enh -1, CYP2C19 inhib -6 and CD11b adhes inh -13.
Cc1csc(NC(=O)c2cc3c(s2)CCCC3)n1 was read as CYP2C19 act 0.8, CYP2C9 inhib 9, CYP2C9 activ 0.9, CD11b adhes enh -6, CYP2C19 inhib 16 and CD11b adhes inh 70.
Screening COc1ccc(NC(=O)N2CCCC(c3nc(-c4ccc(C(C)C)cc4)no3)C2)cc1 (stereo not drawn) returned CYP2C19 act 0.6, CYP2C9 inhib 67*, CYP2C9 activ 0.3, CD11b adhes enh -8, CYP2C19 inhib 36 and CD11b adhes inh 87.
`Cc1ccc(NS(=O)(=O)c2cc(C(=O)NCCSC3CCCCC3)ccc2C)cc1` gave CYP2C19 act 0.7, CYP2C9 inhib 54*, CYP2C9 activ 0.5, CD11b adhes enh 1, CYP2C19 inhib 28 and CD11b adhes inh 24.
Screening CSc1ccc(CNCCCN(C)C)cc1 returned CD11b adhes enh -4 and CD11b adhes inh 2.
Cn1c(N)c(C(=O)COC(=O)C2CCCCC2)c(=O)n(C)c1=O was read as CYP2C19 act 0.9, CYP2C9 inhib -4, CYP2C9 activ 1, CD11b adhes enh -6, CYP2C19 inhib 11 and CD11b adhes inh -1.
Cc1ccc(S(=O)(=O)N(CC(=O)NCCC2=CCCCC2)Cc2ccccc2F)cc1 was read as CYP2C19 act 0.8, CYP2C9 inhib 52*, CYP2C9 activ 0.5 and CYP2C19 inhib 22.
`CCOc1cc(C#N)c(NC(=O)c2cccnc2)cc1OCC` gave CYP2C19 act 1.1, CYP2C9 inhib -3, CYP2C9 activ 1 and CYP2C19 inhib -10.
Screening Cc1cc(C)c(C)c(OCC(=O)N2CCCCCC2)c1 returned CYP2C19 act 0.7, CYP2C9 inhib -39, CYP2C9 activ 1.4, CD11b adhes enh 1, CYP2C19 inhib 30 and CD11b adhes inh -1.
c1cncc(-c2noc(C34CC5CC(CC(C5)C3)C4)n2)c1 was read as CYP2C19 act 0.2, CYP2C9 inhib 37, CYP2C9 activ 0.6, CD11b adhes enh 3, CYP2C19 inhib 83* and CD11b adhes inh 12.
`CC1=Nn2c(nnc2-c2ccc(F)cc2)SC1` gave CYP2C19 act 0.9, CYP2C9 inhib -4, CYP2C9 activ 1, CD11b adhes enh -2, CYP2C19 inhib 6 and CD11b adhes inh -4.
Screening Cc1ccccc1OCCSc1nnc(-c2ccncc2)n1C returned CYP2C19 act 0, CYP2C9 inhib 86*, CYP2C9 activ 0.1, CD11b adhes enh -1, CYP2C19 inhib 97* and CD11b adhes inh -6.
COc1cccc(OCC(O)CN(CCO)Cc2ccccc2)c1 (stereo not drawn) was read as CYP2C19 act 0.7, CYP2C9 inhib 29, CYP2C9 activ 0.7, CD11b adhes enh -2, CYP2C19 inhib 25 and CD11b adhes inh -5.
For CC(=Nc1ccccc1)Nc1ccccc1 the results were CYP2C19 act 0.2, CYP2C9 inhib -9, CYP2C9 activ 1.1, CD11b adhes enh -3, CYP2C19 inhib 79* and CD11b adhes inh 1.
`O=C(c1ccccc1)C(CCC(CN1CCOCC1)C(=O)c1ccccc1)CN1CCOCC1` (stereo not drawn) gave CYP2C19 act 0.3, CYP2C9 inhib 32, CYP2C9 activ 0.7, CD11b adhes enh 0, CYP2C19 inhib 69* and CD11b adhes inh -12.
`Cc1occc1-c1nnc(SCC(=O)Nc2nccs2)n1Cc1ccco1` gave CYP2C19 act 0.3, CYP2C9 inhib 55*, CYP2C9 activ 0.5, CD11b adhes enh -2, CYP2C19 inhib 72* and CD11b adhes inh 4.
For CCn1c2ccccc2c2cc(C3C(C#N)=C(N)OC4=C3C(=O)CC(C)(C)C4)ccc21 (stereo not drawn) the results were CYP2C19 act 1, CYP2C9 inhib 57*, CYP2C9 activ 0.4, CD11b adhes enh -2, CYP2C19 inhib 2 and CD11b adhes inh 6.
`COc1ccc(CCNC(=O)C2CCCN(S(=O)(=O)c3cccc4nonc34)C2)cc1OC` (stereo not drawn) gave CYP2C19 act 0.7, CYP2C9 inhib -2, CYP2C9 activ 1, CD11b adhes enh 4, CYP2C19 inhib 27 and CD11b adhes inh 0.
Cc1ccc(CNC(=O)C2(C)Oc3ccccc3NC2=O)cc1 (stereo not drawn) was read as CYP2C19 act 0.2, CYP2C9 inhib 90*, CYP2C9 activ 0.1, CD11b adhes enh -3, CYP2C19 inhib 79* and CD11b adhes inh 3.
Screening COc1ccc(NC(=O)c2cccc(Cn3cc(Br)cn3)c2)cn1 returned CYP2C19 act 0.3, CYP2C9 inhib 78*, CYP2C9 activ 0.2, CD11b adhes enh -1, CYP2C19 inhib 71* and CD11b adhes inh 2.
`CCOC(=O)Cc1csc(NC(=O)COc2ccc(N(C)S(=O)(=O)c3cccs3)cc2)n1` gave CYP2C19 act 0, CYP2C9 inhib 95*, CYP2C9 activ 0.1, CD11b adhes enh 0, CYP2C19 inhib 96* and CD11b adhes inh 30.
